Test results taken from PubChem BioAssay AID651813 (National Center for Advancing Translational Sciences (NCATS), 2012).
Among all 2,100 compounds or so, about 1,100 (52%) were called active. Another 27% or so got no clear call; they are omitted. Calls come from the whole dose curve; as a rule, active = well fitted inhibition curve with a large enough effect; inconclusive = small, poorly fitted or top-dose-only effect; inactive = no such curve, though single readings can be large or run the other way. So high a share suggests a set chosen from earlier hits. The list shows a part of the results.

Each compound was assayed against DNA dC->dU-editing enzyme APOBEC-3G (Homo sapiens) (UniProt Q9HC16) (assay: qHTS for inhibitors of Vif-A3G interactions: Cherry picks counterscreen). Settings: HeLa A3G-eYFP + Vif (tagged APOBEC3G with the HIV-1 protein that degrades it), eYFP fluorescence, 24 h.
In short: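 HeLa cells stably expressing A3G-eYFP and Vif were treated for 24 h at 37 deg C with compounds at several concentrations; yellow fluorescence (Ex 488 nm, Em 500-530 nm) read by Acumen Explorer, MG132 as positive control.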
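Note: hits raise yellow fluorescence by blocking Vif-driven A3G-eYFP degradation; nearly all actives have a fitted effect of over 70% in size.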
Potency is the fitted concentration of half-maximal effect.
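Throughout, for max response: max response given as percent of control signal.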

DNA dC->dU-editing enzyme APOBEC-3G (Homo sapiens), sequence (Q9HC16 whole entry, looked up): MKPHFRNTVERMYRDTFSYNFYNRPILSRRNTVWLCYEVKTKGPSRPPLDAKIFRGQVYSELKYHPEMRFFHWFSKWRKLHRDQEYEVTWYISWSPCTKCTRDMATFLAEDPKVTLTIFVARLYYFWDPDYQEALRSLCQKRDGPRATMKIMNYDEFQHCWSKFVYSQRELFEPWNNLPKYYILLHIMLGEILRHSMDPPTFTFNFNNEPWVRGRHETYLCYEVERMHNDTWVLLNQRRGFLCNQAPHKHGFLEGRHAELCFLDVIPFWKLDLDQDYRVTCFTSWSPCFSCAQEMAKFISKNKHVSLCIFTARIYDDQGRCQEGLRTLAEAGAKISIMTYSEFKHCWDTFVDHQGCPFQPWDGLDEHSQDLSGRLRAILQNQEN

SMILES	Potency	max response
O=C1CC(c2ccccc2F)c2cc3c(cc2N1)CCC3 (configuration not stated)	2.8 µM (active)	–
CC(=O)Nc1ccc2c(c1)Cc1ccc(Cl)cc1-2	–	-8.49% (inactive)
O=C(Cc1n[nH]c(=O)c2ccccc12)OCC(=O)c1ccc2c(c1)OCCO2	2.8 µM (active)	–
CC(C)OC(=O)c1ccc(NCc2cc(O)ccc2O)cc1Cl	–	-19.4% (inactive)
CN(C)c1ccc(/C=N/NC(=O)c2ccccc2Cl)cc1	4.98 µM (active)	–
N#CC1=C(S)N(c2ccc(F)cc2)C2(CCCCC2)NC1=O	–	4.28% (inactive)
COc1cccc(N2CCN(Cc3nc4scc(-c5ccccc5)c4c(=O)[nH]3)CC2)c1	12.5 µM (active)	–
O=C1/C(=C/c2ccc(O)cc2)SC(=S)N1CC1CCCO1 (configuration not stated)	–	-5.85% (inactive)
O=C(O)CSc1c2ccccc2cc2ccccc12	–	-3.73% (inactive)
CCc1cccc2cc3c(N)c(C(=O)Nc4ccc(S(=O)(=O)N5CCCC5)cc4)sc3nc12	5.59 µM (active)	–
O=C(NNc1ncc(C(F)(F)F)cc1Cl)c1c(Cl)cccc1Cl	14 µM (active)	–
N#Cc1c(C(F)(F)F)cc(-c2ccccc2)nc1SCc1nc(N)nc(N2CCOCC2)n1	2.91 µM (active)	–
CCN(CC)c1ccc2cc(-c3nc4ccccc4n3C)c(=O)oc2c1	1.3 µM (active)	–
Nc1c(C(=O)c2ccccc2)sc2nsc(SCCN3CCOCC3)c12	4.61 µM (active)	–
COc1cccc(Cn2c(-c3nonc3N)nc3ccccc32)c1	1.25 µM (active)	–
COc1cc(Cl)c(C)cc1NC(=O)CN1CCN(C(=O)C2CC2)CC1	–	-28.2% (inactive)
CCN(CC)c1ccc2cc(-c3nnc(-c4cccc(Cl)c4)o3)c(=O)oc2c1	2.59 µM (active)	–
N#Cc1cc2ccccc2nc1SCC(=O)Nc1ccccc1N1CCOCC1	–	-5.1% (inactive)
CN(C)CCN(C(=O)/C=C/c1cccs1)c1nc2c(F)cc(F)cc2s1	–	-22.8% (inactive)
CN(C)c1ccc(/C=C/c2ccnc3ccccc23)cc1C=O	5.17 µM (active)	–
COc1ccc(C(=O)/C=C2/c3ccccc3CC(C)(C)N2C)cc1	12.5 µM (active)	–
C=CCN1C(=O)/C(=C\C=C2\N(C)c3ccccc3C2(C)C)SC1=S	0.291 µM (active)	–
CC1=Nc2ccc(C)cc2/C1=C/c1c(N)n2oc(C)cc2nc1=O	16.4 µM (active)	–

SMILES	Potency	max response
NC(=O)c1c(NC(=O)c2ccccc2)sc2c1CCN(Cc1ccccc1)C2	15.8 µM (active)	–
Cc1cccc(N2CCN(C(=O)c3ccncc3)CC2)c1C	12.5 µM (active)	–
O=C(NCCN1C(=O)S/C(=C\c2ccc(OC(F)F)cc2)C1=O)c1cnccn1	12.5 µM (active)	–
O=C(C[n+]1cccc2cc(Cl)ccc21)c1ccc2ccccc2c1	23.1 µM (active)	–
Nc1nonc1-c1nc2ccccc2n1CC(=O)Nc1cccc(C(F)(F)F)c1	18.4 µM (active)	–
COC(=O)c1ccc(Oc2cc(C)nc(SC)n2)cc1	8.86 µM (active)	–
Cc1ccc(C2NC(=O)c3ccccc3N2)s1 (configuration not stated)	12.5 µM (active)	–
Cc1ccc2nc(/C(C#N)=C\c3ccc(OC(=O)c4cccs4)cc3)[nH]c2c1	11.2 µM (active)	–
O=c1c2ccccc2sc2ccc(NCCCN3CCOCC3)cc12	23.1 µM (active)	–
Oc1ccc(C2=NNC(=NCc3ccc4c(c3)OCO4)SC2)c(O)c1	7.9 µM (active)	–
CC(O)CN(CC(C)O)c1ccc2c(c1)Cc1cc([N+](=O)[O-])ccc1-2 (configuration not stated)	0.58 µM (active)	–
CCOc1ccc(CCNC(=O)c2ccc(Cn3c(=O)c4cccn4c4cccnc43)cc2)cc1	–	-3.64% (inactive)
COc1ccc(Cn2c(=O)cc(N)n(-c3ccccc3C)c2=O)cc1	11.2 µM (active)	–
CCCN1C(=O)/C(=C/C=C2\N(CC)c3ccccc3C2(C)C)SC1=S	1.58 µM (active)	–
OCCCn1c(C2CCCN2c2nc(-c3ccc(F)cc3)cs2)nc2cc(Cl)c(N3CCCCC3)cc21 (configuration not stated)	16.4 µM (active)	–
CCOc1ccc(C2CC(c3c(O)c4ccccc4oc3=O)=NN2c2ccccc2)cc1OC (configuration not stated)	5.17 µM (active)	–
ClCC1NCC(c2ccccc2Cl)c2c1[nH]c1ccccc21 (configuration not stated)	–	-28% (inactive)
C=C(C(=O)c1ccccc1)C(C)C(=C)C(=O)c1ccccc1	8.86 µM (active)	–
COc1cc(C2C3=C(COC3=O)Oc3cc4c(cc32)OCO4)ccc1OC(C)=O (configuration not stated)	1.77 µM (active)	–
COc1ccccc1N1C(=O)c2cccc3c(C(=O)O)ccc(c23)C1=O	–	6.39% (inactive)
COc1ccc(-c2cnnc(N/N=C/c3ccc(O)c(OC)c3)n2)cc1	8.86 µM (active)	–
O=C(NCCC1=CCCCC1)C1CCC(CNc2nc(=S)[nH]c3ccccc23)CC1 (configuration not stated)	–	-2.72% (inactive)
C/C(CC(=O)NCc1ccc(Cl)cc1)=N\NC(=O)COc1ccc(C)cc1Br	14 µM (active)	–

SMILES	Potency	max response
O=C(Cn1ncc(Cl)c(Cl)c1=O)N1CCN(S(=O)(=O)c2ccc3ccccc3c2)CC1	11.2 µM (active)	–
COc1ccccc1C1=NOC(COc2ccc3c(C)cc(=O)oc3c2)C1 (configuration not stated)	0.559 µM (active)	–
c1ccc(-c2nccc(-c3ccc4c(c3)OCO4)n2)cc1	4.98 µM (active)	–
Cc1cccc2[nH]cc(/C=C3/C=Nc4ccccc43)c12	18.4 µM (active)	–
Cc1ccc(C)c(NC(=O)N2CC=C(c3c[nH]c4ccccc34)CC2)c1	16.4 µM (active)	–
CC(C)(C)OC(=O)NCc1ccc(NC(=O)c2nc[nH]c2C(=O)NCCCNC(=O)c2[nH]cnc2C(=O)Nc2ccc(CNC(=O)OC(C)(C)C)cc2)cc1	–	4.7% (inactive)
CCN(CC)c1ccc(/C=C/c2ccccn2)cc1	16.4 µM (active)	–
COc1cc(C(=O)NCCOc2cc(C)cc(C)c2)cc(OC)c1OC	3.14 µM (active)	–
COc1cccc(/C(O)=C/c2nc3ccc(C(=O)NCCc4ccc(Cl)cc4)cc3[nH]c2=O)c1	20.6 µM (active)	–
O=C1NC(c2ccccc2Br)=N/C1=C\c1ccco1	–	-4.52% (inactive)
O=C(N/N=C/c1ccc(Cl)cc1)c1cc(-c2cccnc2)nc2ccccc12	2.5 µM (active)	–
COc1ccc(C)cc1NCc1cc(=O)oc2cc(-c3ccccc3)c(O)cc12	–	-4.57% (inactive)
Cc1ccc(/C=C/c2ccc(N(C)C)cc2)[n+](C)c1	17.7 µM (active)	–
COc1ccc(/C=C/C=C2\NC(=S)NC2=O)cc1	–	-11.7% (inactive)
O=[N+]([O-])c1ccc(N/N=C\c2cccn2-c2ccccc2)nc1	15.8 µM (active)	–
CSCC[C@H](NC(=O)[C@H](Cc1ccccc1)n1c(=O)[nH]c2ccccc2c1=O)C(=O)N1CCC[C@@H]1C(=O)O	–	6.25% (inactive)
C/C(=N/NC(N)=S)c1ccc(Br)s1	–	13.4% (inactive)
N#CC1=C(N)Oc2cc(N)ccc2C1c1ccccc1 (configuration not stated)	15.8 µM (active)	–
COc1cc(/C=C2\C(=N)N3N=CSC3=NC2=O)cc(Br)c1OC(=O)c1ccco1	–	43.8% (inactive)
CCOc1ccc(S(=O)(=O)N(CC(=O)N/N=C/c2ccc(-c3ccc([N+](=O)[O-])cc3)o2)c2ccccc2)cc1	11.2 µM (active)	–
COC(=O)c1c(N2C(=O)[C@H]3[C@@H](C2=O)[C@]2(C(=O)Nc4c(C)cccc42)N2CCC[C@@H]32)sc(C)c1C	6.27 µM (active)	–
CCCn1nc(C(=O)N2CC(=O)Nc3ccccc32)c2ccccc2c1=O	7.04 µM (active)	–
C=CCNC(=O)C(C#N)c1nc2ccccc2nc1N1CCN(Cc2ccccc2)CC1 (configuration not stated)	–	-10.2% (inactive)

SMILES	Potency	max response
FC(F)(F)c1ccccc1NC(=S)NN=C1CCCCCC1	–	19.2% (inactive)
COc1ccccc1Nc1cc2cc(Br)ccc2c(=O)[nH]1	15.8 µM (active)	–
CC(=O)c1cccc(NC(=O)C2CCCN(S(=O)(=O)c3cccc4nonc34)C2)c1 (configuration not stated)	–	11.2% (inactive)
Cn1cc(/C=C2\SC(=S)N(NC(=O)c3cccc(Cl)c3)C2=O)c2ccccc21	8.2 µM (active)	–
COc1cc(OC)cc(C(=O)Nc2ccc(N3CCN(C(=O)c4cccs4)CC3)cc2)c1	6.27 µM (active)	–
N#C/C(=C\c1ccc(-c2ccc(F)cc2F)o1)c1nc2ccccc2[nH]1	8.2 µM (active)	–
Cc1ccc(NC(=O)c2ccc(NCC3CCCO3)c([N+](=O)[O-])c2)cc1Cl (configuration not stated)	20.6 µM (active)	–
O=C(O)c1ccccc1/C=N/Nc1ccc(S(=O)(=O)N2CCOCC2)cc1[N+](=O)[O-]	–	-0.239% (inactive)
Cc1csc(NC(=O)CCC(=O)N(CC(=O)NC2CCCC2)Cc2ccccc2)n1	–	-14.8% (inactive)
CCN(CC)CCCNc1ccc2ncn3c4ccc(O)cc4c(=O)c1c23	23.1 µM (active)	–
CN(C)c1ccc(/C=C/c2cnnc3ccccc23)cc1	20.6 µM (active)	–
CCCn1c(SCC(=O)Nc2ccccc2OC)nnc1-c1ccco1	17.7 µM (active)	–
Cc1ccc(NC(=O)CSc2n[nH]c(-c3ccccn3)n2)cc1	–	-4.16% (inactive)
N#Cc1c(C(F)(F)F)cc(-c2cccs2)nc1SCC(=O)Nc1cccc(C(F)(F)F)c1	20.6 µM (active)	–
COc1cccc(Cn2c(-c3nonc3NC(C)=O)nc3ccccc32)c1	11.6 µM (active)	–
COCCCN(C(C)=O)c1nc(-c2ccc(OC)cc2)cs1	14 µM (active)	–
COc1ccc(NS(=O)(=O)c2cc([N+](=O)[O-])ccc2N/N=C/c2c(C)[nH]c3ccccc23)cc1	18.4 µM (active)	–
Nc1c(C(=O)Nc2nccs2)sc2nc(-c3cccs3)cc(C(F)(F)F)c12	7.9 µM (active)	–
O=CNc1ccc2c3c(cccc13)-c1ccccc1-2	11.2 µM (active)	–
C=CCn1cc(/C=C/c2cc[n+](C)cc2)c2ccccc21	0.886 µM (active)	–
CCc1ccc2nc(SCC(=O)Nc3ccccc3N3CCOCC3)c(C#N)cc2c1	1.64 µM (active)	–
CC(C)NC(=S)N/N=C/c1sc(N2CCCCC2)nc1-c1cccs1	20.6 µM (active)	–
Cc1ccc2ccc3c(c2n1)NS(=O)(=O)c1ccc(C(F)(F)F)cc1-3	11.6 µM (active)	–
